Experimental data reported in the supplement of paper PMC10849652.
Of roughly 7,900 targets only a part is listed; those with a hit were picked by preference. About 0.6% of all pairs of compound and target were hits.

Tests used:
Assay in all cases: log2 fold change, soluble protein after heating vs DMSO (PISA); higher = thermal stabilisation; K562 cells, 10 uM, 30 min; active = over 0.2 and 3.5 SD of the protein, either way, in both replicates (recomputed)
[1] = compound: CC[C@@H]1C(=O)N(C)c2cnc(Nc3ccc(C(=O)NC4CCN(C)CC4)cc3OC)nc2N1C1CCCC1
Outline: (§1)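 Soluble protein was quantified by TMTpro 16plex LC-MS/MS after channel sums were equalised. It was obtained as the supernatant after 21,000xg for 90 min from pooled aliquots of K562 cells (2×10^6 cells/mL, 10 μM compound, 30 min) heated for 3 min across 48°C-58°C and extracted in PBS with 0.5% NP-40 at 4°C. Thermal stability values are relative to control samples and come from duplicates. They are given as log2 fold changes.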

[2] = compound: CC[C@@H]1C(=O)N(C)c2cnc(Nc3ccc(C(=O)N[C@H]4CC[C@H](N5CCN(CC6CC6)CC5)CC4)cc3OC)nc2N1C(C)C [volasertib]
Outline: as §1

[3] = compound: CC[C@H](C)N1C=C(C2=C(C=C(C=C21)C3=CN=C(C=C3)N4CCNCC4)C(=O)NCC5=C(C=C(NC5=O)C)C)C
Outline: as §1

[4] = compound: CC[C@H](C)[C@@H](C(=O)N[C@@H]([C@@H](C)O)C(=O)N[C@@H](CC(C)C)C(=O)[C@]1(CO1)C)NC(=O)[C@H]([C@@H](C)CC)N(C)C(=O)C [epoxomicin]
Outline: as §1

[5] = compound: CCn1c(C(=O)N(C2CC2)C2CC2)cc2c3c(ncn3C)c(Nc3cc(C)n(C)n3)nc21
Outline: as §1

[6] = compound: CCn1cc(-c2ccnc3[nH]c(-c4cccc(CN(C)C)c4)cc23)c(-c2ccc(NC(=O)N(C)C)cc2)n1
Outline: as §1

[7] = compound: CN(C)CC(=O)Nc1ccc2[nH]c(=O)c3ccccc3c2c1
Outline: as §1

[8] = compound: CN(CCOC1=CC=C(C=C1)C[C@H]2C(=O)NC(=O)S2)C3=CC=CC=N3 (racemic) [rosiglitazone]
Outline: as §1

[9] = compound: CN1C2=C(C3=C1C(=O)N(N=C3)CC4=CC(=CC=C4)N)SC(=C2)S(=O)C
Outline: as §1

[10] = compound: CN1CCC(CNc2ccc3ncc(-c4cccc(OC(F)(F)F)c4)n3n2)CC1
Outline: as §1

[11] = compound: CN1CCN(CCOc2cc(OC3CCOCC3)c3c(Nc4c(Cl)ccc5c4OCO5)ncnc3c2)CC1 [saracatinib]
Outline: as §1

[12] = compound: CN1CCN(c2nc(C3=C(c4c[nH]c5ccccc45)C(=O)NC3=O)c3ccccc3n2)CC1 [sotrastaurin]
Outline: as §1

[13] = compound: CN1CC[C@H](c2c(O)cc(O)c3c(=O)cc(-c4ccccc4Cl)oc23)[C@H](O)C1 [alvocidib]
Outline: as §1

[14] = compound: CN1CCc2c(c3ccccc3n2Cc2ccc(C(=O)NO)cc2)C1 [Tubastatin A]
Outline: as §1

[15] = compound: CNC(=O)C1=CC=CC=C1NC2=NC(=NC=C2Cl)NC3=C(C=C(C=C3)N4CCOCC4)OC
Outline: as §1

[16] = compound: CNC(=O)c1ccc(Nc2ncc(C(F)(F)F)c(NCc3nccnc3N(C)S(C)(=O)=O)n2)cc1 [defactinib]
Outline: as §1

[17] = compound: CNCc1ccc(-c2[nH]c3cc(F)cc4c3c2CCNC4=O)cc1 [rucaparib]
Outline: as §1

[18] = compound: CNc1nc(-c2ccc3c(N)n[nH]c3c2)cc(N2C[C@@H](C(=O)NC3CCCCC3)CC[C@H]2C)n1
Outline: as §1

[19] = compound: COC(=O)N[C@@H](C)CNc1nccc(-c2cn(C(C)C)nc2-c2cc(Cl)cc(NS(C)(=O)=O)c2F)n1 [encorafenib]
Outline: as §1

[20] = compound: COC(=O)[C@H](CCSC)NC(=O)C1=C(C=C(C=C1)NC[C@H](CS)N)C2=CC=CC=C2
Outline: as §1

Measured: log2 fold change

LPIN1 isoform 7 (UniProt Q14693)
Chain of UniProt Q14693 (Q14693 whole entry, looked up): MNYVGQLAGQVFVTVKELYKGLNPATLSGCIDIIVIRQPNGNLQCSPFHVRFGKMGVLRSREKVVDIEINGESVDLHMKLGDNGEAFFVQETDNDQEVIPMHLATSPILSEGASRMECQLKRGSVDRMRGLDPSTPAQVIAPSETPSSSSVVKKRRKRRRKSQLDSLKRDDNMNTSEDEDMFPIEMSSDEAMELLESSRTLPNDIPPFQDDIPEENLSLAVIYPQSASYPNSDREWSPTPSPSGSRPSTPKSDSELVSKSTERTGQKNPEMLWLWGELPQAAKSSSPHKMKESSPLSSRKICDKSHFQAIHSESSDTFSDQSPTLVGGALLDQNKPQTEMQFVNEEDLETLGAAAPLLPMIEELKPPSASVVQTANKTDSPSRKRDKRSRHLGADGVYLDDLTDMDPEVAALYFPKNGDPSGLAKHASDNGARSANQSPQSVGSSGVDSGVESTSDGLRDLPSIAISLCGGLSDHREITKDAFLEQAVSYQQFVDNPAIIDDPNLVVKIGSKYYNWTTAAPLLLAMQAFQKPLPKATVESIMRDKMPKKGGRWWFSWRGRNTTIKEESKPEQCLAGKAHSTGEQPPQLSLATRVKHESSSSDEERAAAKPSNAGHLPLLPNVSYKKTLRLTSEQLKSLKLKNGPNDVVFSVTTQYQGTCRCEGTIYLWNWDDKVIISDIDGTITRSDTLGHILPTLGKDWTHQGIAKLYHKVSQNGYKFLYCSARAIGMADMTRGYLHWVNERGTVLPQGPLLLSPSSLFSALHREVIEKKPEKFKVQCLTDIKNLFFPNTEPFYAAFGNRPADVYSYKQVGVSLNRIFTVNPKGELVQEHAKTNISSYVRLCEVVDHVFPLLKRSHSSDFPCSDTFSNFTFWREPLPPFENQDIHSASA
inactive: [1] 0.06 | [2] -0.002 | [3] 0.063 | [4] 0.098 | [5] 0.011 | [6] -0.045 | [7] 0.012 | [8] 0.055 | [9] 0.008 | [10] -0.016 | [11] 0.003 | [12] -0.093 | [13] -0.059 | [14] 0.041 | [15] -0.113 | [16] -0.03 | [17] -0.054 | [18] -0.13 | [19] 0.009 | [20] 0.035

MFF (UniProt Q9GZY8)
Chain of UniProt Q9GZY8 (Q9GZY8 whole entry, looked up): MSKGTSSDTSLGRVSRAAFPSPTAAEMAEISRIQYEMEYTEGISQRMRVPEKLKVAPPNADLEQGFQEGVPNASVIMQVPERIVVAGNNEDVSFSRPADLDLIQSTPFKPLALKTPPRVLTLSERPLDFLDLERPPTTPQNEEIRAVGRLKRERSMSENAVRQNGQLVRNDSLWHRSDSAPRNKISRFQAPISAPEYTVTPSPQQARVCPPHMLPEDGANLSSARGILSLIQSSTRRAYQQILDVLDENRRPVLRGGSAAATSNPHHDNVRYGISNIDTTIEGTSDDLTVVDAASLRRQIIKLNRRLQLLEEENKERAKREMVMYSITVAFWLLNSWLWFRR
active: [10] -0.386
inactive: [1] -0.007 | [2] 0 | [3] -0.046 | [4] 0.037 | [5] 0 | [6] 0.043 | [7] -0.031 | [8] 0.035 | [9] 0.031 | [11] 0.003 | [12] -0.027 | [13] -0.06 | [14] 0.012 | [15] -0.127 | [16] -0.025 | [17] -0.059 | [18] -0.078 | [19] 0.015 | [20] 0.092

KCTD2 (UniProt Q14681)
Chain of UniProt Q14681 (Q14681 whole entry, looked up): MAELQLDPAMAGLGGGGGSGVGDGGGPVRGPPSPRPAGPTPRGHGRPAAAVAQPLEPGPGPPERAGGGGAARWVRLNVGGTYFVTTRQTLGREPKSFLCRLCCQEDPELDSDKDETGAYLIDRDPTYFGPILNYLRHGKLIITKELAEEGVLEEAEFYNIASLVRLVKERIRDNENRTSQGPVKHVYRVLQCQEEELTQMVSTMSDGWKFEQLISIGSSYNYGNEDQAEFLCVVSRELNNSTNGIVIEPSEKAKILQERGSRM
inactive: [1] 0.003 | [2] 0.029 | [3] -0.033 | [4] -0.052 | [5] 0.007 | [6] -0.024 | [7] -0.068 | [8] -0.024 | [9] 0.049 | [10] -0.623 | [11] -0.276 | [12] 0.226 | [13] 0.188 | [14] 0.015 | [15] -0.076 | [16] 0.038 | [17] 0.066 | [18] -0.243 | [19] -0.128 | [20] 0.082

LIMA1 isoform 4 (UniProt Q9UHB6)
Chain of UniProt Q9UHB6 (Q9UHB6 whole entry, looked up): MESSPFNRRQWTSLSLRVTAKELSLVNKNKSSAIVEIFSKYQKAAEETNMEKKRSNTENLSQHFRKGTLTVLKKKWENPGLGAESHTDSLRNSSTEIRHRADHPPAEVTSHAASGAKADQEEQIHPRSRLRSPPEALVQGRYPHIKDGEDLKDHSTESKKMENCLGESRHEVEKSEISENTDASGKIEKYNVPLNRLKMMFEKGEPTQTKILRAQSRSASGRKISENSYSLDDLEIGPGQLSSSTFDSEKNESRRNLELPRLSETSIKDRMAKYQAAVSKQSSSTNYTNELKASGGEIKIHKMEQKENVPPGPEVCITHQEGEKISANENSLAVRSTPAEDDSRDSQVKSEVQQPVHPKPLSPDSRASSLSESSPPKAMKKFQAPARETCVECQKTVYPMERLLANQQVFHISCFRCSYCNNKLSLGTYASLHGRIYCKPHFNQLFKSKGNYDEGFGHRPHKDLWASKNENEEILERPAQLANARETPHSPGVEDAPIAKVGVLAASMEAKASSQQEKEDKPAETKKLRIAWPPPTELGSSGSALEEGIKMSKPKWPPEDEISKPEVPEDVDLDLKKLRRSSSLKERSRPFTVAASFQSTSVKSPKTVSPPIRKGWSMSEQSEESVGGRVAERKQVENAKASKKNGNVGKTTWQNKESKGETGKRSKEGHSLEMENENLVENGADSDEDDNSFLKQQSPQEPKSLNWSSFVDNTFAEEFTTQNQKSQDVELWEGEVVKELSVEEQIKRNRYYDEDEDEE
inactive: [1] -0.006 | [2] -0.115 | [3] -0.021 | [4] 0.003 | [5] -0.015 | [6] 0 | [7] -0.053 | [8] -0.01 | [9] -0.006 | [10] 0.086 | [11] 0.046 | [12] -0.109 | [13] 0.111 | [14] 0.014 | [15] -0.033 | [16] -0.015 | [17] 0.074 | [18] -0.089 | [19] 0.017 | [20] 0.01

MAP2K3 isoform 3 (UniProt P46734)
Chain of UniProt P46734 (P46734 whole entry, looked up): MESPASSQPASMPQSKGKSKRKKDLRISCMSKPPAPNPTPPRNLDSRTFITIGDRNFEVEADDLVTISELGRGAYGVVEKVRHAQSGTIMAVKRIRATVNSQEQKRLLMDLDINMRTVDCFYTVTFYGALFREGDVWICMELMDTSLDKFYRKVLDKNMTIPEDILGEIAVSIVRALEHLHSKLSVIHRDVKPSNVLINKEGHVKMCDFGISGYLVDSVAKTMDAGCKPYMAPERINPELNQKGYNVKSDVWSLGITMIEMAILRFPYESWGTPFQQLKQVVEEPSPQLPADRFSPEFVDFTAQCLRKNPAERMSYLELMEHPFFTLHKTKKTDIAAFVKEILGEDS
inactive: [1] -0.041 | [2] -0.17 | [3] 0.09 | [4] -0.035 | [5] -0.017 | [6] 0.039 | [7] 0.038 | [8] 0.018 | [9] -0.054 | [10] -0.121 | [11] 0.024 | [12] 0.017 | [13] -0.029 | [14] -0.045 | [15] -0.025 | [16] -0.063 | [17] 0.058 | [18] -0.061 | [19] -0.02 | [20] 0.003

LMBRD1 (UniProt Q9NUN5)
Chain of UniProt Q9NUN5 (Q9NUN5 whole entry, looked up): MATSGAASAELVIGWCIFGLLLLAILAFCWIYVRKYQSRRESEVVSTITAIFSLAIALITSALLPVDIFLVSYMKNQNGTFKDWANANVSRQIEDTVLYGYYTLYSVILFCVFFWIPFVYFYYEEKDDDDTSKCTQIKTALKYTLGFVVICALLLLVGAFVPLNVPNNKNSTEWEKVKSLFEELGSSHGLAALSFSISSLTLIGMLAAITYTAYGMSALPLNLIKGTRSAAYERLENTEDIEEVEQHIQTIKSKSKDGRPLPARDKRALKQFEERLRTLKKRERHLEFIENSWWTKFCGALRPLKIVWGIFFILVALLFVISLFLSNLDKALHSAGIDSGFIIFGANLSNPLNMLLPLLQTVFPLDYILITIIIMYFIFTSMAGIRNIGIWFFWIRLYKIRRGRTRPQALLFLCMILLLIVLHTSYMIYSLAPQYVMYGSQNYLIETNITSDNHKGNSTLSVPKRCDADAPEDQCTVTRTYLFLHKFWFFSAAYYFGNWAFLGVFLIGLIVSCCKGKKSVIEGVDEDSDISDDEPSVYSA
inactive: [1] -0.073 | [2] 0.032 | [3] 0.015 | [4] 0.065 | [5] -0.01 | [6] -0.015 | [7] 0.015 | [8] -0.016 | [9] 0.133 | [10] -0.351 | [11] 0.154 | [12] 0.023 | [13] 0.042 | [14] 0.098 | [15] 0.052 | [16] 0.047 | [17] -0.023 | [18] -0.173 | [19] 0.053 | [20] -0.057

MFN2 (UniProt O95140)
Chain of UniProt O95140 (O95140 whole entry, looked up): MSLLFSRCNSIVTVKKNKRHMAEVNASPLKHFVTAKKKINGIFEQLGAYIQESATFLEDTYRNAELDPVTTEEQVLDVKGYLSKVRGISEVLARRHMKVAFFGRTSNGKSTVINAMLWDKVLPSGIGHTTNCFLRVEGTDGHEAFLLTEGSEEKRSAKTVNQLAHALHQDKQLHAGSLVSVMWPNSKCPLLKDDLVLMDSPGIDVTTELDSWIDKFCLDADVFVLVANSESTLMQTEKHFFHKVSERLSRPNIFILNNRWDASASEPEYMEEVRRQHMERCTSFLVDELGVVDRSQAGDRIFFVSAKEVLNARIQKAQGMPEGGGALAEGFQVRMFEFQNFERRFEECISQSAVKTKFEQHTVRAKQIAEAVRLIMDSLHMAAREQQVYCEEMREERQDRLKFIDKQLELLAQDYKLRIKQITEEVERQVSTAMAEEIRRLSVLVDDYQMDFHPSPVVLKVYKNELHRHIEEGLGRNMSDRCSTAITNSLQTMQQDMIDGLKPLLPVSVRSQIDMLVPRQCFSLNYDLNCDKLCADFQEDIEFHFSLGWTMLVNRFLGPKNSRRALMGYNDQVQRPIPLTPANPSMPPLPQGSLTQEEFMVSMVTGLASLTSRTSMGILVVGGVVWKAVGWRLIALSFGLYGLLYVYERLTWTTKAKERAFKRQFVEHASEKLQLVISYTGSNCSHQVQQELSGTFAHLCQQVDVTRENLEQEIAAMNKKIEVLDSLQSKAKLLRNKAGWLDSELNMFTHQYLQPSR
inactive: [1] -0.1 | [2] -0.23 | [3] 0.011 | [4] 0.047 | [5] -0.004 | [6] 0.011 | [7] 0.009 | [8] 0.03 | [9] -0.011 | [10] -0.213 | [11] -0.005 | [12] 0.045 | [13] -0.012 | [14] 0.02 | [15] -0.024 | [16] -0.066 | [17] 0.041 | [18] 0.058 | [19] -0.006 | [20] -0.026

IL10RB (UniProt Q08334)
Chain of UniProt Q08334 (Q08334 whole entry, looked up): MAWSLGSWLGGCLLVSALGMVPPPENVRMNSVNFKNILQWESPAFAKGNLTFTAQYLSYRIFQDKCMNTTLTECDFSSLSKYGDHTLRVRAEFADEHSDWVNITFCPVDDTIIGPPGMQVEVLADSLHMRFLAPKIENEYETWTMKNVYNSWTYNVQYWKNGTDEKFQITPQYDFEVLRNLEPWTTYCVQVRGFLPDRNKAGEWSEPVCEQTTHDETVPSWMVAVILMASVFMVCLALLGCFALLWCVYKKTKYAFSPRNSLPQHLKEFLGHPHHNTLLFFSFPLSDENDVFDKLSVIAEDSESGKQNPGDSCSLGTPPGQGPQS
inactive: [1] 0.045 | [2] -0.086 | [3] 0.05 | [4] 0.056 | [5] -0.089 | [6] -0.247 | [7] -0.018 | [8] 0.087 | [9] 0.007 | [10] 0.084 | [11] 0.107 | [12] -0.021 | [14] 0.022 | [15] -0.121 | [16] -0.042 | [17] 0.015 | [18] -0.005 | [19] -0.093 | [20] 0.026

MFGE8 (UniProt Q08431)
Chain of UniProt Q08431 (Q08431 whole entry, looked up): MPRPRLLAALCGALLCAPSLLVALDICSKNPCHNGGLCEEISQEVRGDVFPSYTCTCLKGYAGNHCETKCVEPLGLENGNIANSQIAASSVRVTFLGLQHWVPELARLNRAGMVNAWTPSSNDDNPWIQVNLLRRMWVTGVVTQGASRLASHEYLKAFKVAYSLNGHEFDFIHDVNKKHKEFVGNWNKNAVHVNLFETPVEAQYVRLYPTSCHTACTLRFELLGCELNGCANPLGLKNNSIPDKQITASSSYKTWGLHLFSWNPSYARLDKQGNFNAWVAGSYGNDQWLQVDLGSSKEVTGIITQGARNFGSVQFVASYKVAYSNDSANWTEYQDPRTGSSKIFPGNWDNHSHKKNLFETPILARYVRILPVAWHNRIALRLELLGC
inactive: [1] 0.061 | [2] 0.362 | [3] -0.007 | [4] -0.003 | [5] 0.063 | [6] -0.057 | [7] -0.103 | [8] -0.092 | [9] 0.114 | [10] 0.098 | [11] -0.171 | [12] -0.013 | [13] 0.034 | [14] 0.08 | [15] 0.066 | [16] 0.099 | [17] -0.043 | [18] -0.018 | [19] 0.037 | [20] -0.023
